Each structure is given as a SMILES string. Where “and” joins values, the source holds several entries; their conditions need not be identical. Identical values can stand only once. Calls of active or inactive are those of the source.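 The calls were made as follows, unless noted: active = compound raises insulin release from rat beta cells at 5 mM glucose, no numeric limit stated; inactive = the rest.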

Assay [1] is described as follows: Wnt pathway potentiators raising nuclear beta-catenin – imaging, WNT3A-conditioned medium, mouse C2C12, NPC library, primary screen (AID 1117326; in the data active = nuclear beta-catenin stimulation mostly above about 4.2%, no sharp cut-off; inactive = mostly below about 10%). The settings on record: stronger effect = higher value.
A short description of assay [2]: stimulators of insulin release from INS-1E, primary screen, cell-based, 5 mM glucose, NPC library (AID 1117329). The conditions noted are these: rat INS-1E insulin secretion, at 10 µM, stronger effect = higher value.
Assay [3] in a line: growth inhibition of GSK3B-pretreated HCT116 cells – cell-based, CellTiter-Glo, 0.2 to 20 µM (AID 1117336;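 active = compounds lowering colon cancer cell viability after pretreatment blocking the GSK3B kinase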). The settings on record: HCT116 viability after GSK3B inhibitor, at 20 µM, stronger effect = higher value.
Assay [4] can be described thus: inhibition of endothelial tube formation, primary screen, imaging, VEGF stimulated, CD31 staining, tube area, NPC library (AID 1117340;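 active = compound that reduces growth-factor-driven endothelial tube area in a mixed cell culture, no cutoff stated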). The conditions noted are these: VEGF-stimulated ADSC/ECFC co-culture, at 10 µM, stronger effect = higher value.
A short description of assay [5]: GLP1 release stimulators, primary, NCI-H716, NPC library (AID 1117341;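 active = compound raises GLP1 secretion from the human gut endocrine cells, with no numeric limit stated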). The conditions noted are these: NCI-H716 cells, at 10 µM, stronger effect = higher value.
The nature of assay [6]: HCT116 colon cancer cell growth inhibition, primary screen, CellTiter-Glo luminescence, NPC library (AID 1117342;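 active = compounds that lower survival of HCT116 colon cancer cells in the luminescence readout, no numeric limit stated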). The settings on record: at 20 µM (top of the series).
Assay [7] can be described thus: reduced SW480 viability measured with CellTiter-Glo, NPC library, primary (AID 1117343;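 active = compounds that lower viability of the colon cancer cells in the luminescence readout, with no numeric limit stated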). The conditions noted are these: CellTiter-Glo luminescence; at 20 µM (top of the series) unless noted.
The nature of assay [8]: NPC library primary testing for decreased DLD-1 cell viability via CellTiter-Glo (AID 1117346;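 active = compounds that lower survival of DLD-1 colon cancer cells in the luminescence readout, no cutoff given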). The conditions noted are these: DLD-1 viability, CellTiter-Glo luminescence; at 20 µM (top of the series).
A short description of assay [9]: EMT-state selective cytotoxicity in co-culture – imaging, PC-3E GFP, TEM4-18 mCherry, primary screen (AID 1345086;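 active = compounds killing one labelled cell type while sparing the other, by normalised counts and ratio limits, not self-fluorescent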;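 as to all read-outs here: cells exposed to compound for 72 h before imaging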;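 as to red/green cell ratio (normalised): normalised mesenchymal count divided by normalised epithelial count so high means epithelial killing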). The conditions noted are these: PC-3E GFP / TEM4-18 mCherry co-culture, imaging cell counts, at 1 µM; for red/green cell ratio (normalised): actives lie on both sides, counts scaled to control wells, 1 = unselective.
Assay [10] in a line: P. berghei load reduction in hepatocytes – cell-based, HepG2, luciferase luminescence, HepG2 viability, primary screen (AID 624349; in the data active = parasite load remaining mostly below about 12%, no sharp cut-off; inactive = mostly above about 10%;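 also: 100% = mean of DMSO negative control wells on the same plate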). The settings on record: P. berghei liver stage in HepG2, luciferase luminescence, concentration not given here; parasite load remaining: stronger effect = lower value; viability: measured here: HepG2 viability without parasites.
A short description of assay [11]: viability loss with induced miR-34 in A549 – imaging, A549 dox-inducible miR-34, nuclei and caspase counts, primary screen (AID 1347080;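 active = compounds whose cell count with miR-34 switched on is under 0.7 times the count with it off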). The settings on record: A549 miR-34 inducible, Hoechst nuclei count, 48 h.
Assay [12] has as its target NAD(+) hydrolase SARM1 (Homo sapiens) (UniProt Q6SZW1). As to the kind of experiment: blocking NAD cleavage by SARM1 SAM-TIR – cell lysate, NAD-Glo luminescence (AID 1508614;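 active = compound whose remaining NAD level is above about 45 nM, limit read from the data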;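 also: higher remaining NAD means stronger inhibition of SARM1 NADase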). The settings on record: SAM-TIR HEK293T lysate NADase, at 1 µM, stronger effect = higher value.
The mark [13] stands for this setting: measured here: epithelial PC-3E GFP cell survival.
Setting [14] is: measured here: mesenchymal TEM4-18 mCherry cell survival.
Where [15] appears, read: stronger effect = lower value, cell number ratio, induced over uninduced.
Where [16] appears, read: measured here: relative caspase fold change +Dox/-Dox.
[17] abbreviates: measured here: total cells with miR-34 induction, stronger effect = lower value.
[18] abbreviates: measured here: total cells without miR-34 induction.

Chain of NAD(+) hydrolase SARM1 (Homo sapiens) (Q6SZW1 whole entry, looked up): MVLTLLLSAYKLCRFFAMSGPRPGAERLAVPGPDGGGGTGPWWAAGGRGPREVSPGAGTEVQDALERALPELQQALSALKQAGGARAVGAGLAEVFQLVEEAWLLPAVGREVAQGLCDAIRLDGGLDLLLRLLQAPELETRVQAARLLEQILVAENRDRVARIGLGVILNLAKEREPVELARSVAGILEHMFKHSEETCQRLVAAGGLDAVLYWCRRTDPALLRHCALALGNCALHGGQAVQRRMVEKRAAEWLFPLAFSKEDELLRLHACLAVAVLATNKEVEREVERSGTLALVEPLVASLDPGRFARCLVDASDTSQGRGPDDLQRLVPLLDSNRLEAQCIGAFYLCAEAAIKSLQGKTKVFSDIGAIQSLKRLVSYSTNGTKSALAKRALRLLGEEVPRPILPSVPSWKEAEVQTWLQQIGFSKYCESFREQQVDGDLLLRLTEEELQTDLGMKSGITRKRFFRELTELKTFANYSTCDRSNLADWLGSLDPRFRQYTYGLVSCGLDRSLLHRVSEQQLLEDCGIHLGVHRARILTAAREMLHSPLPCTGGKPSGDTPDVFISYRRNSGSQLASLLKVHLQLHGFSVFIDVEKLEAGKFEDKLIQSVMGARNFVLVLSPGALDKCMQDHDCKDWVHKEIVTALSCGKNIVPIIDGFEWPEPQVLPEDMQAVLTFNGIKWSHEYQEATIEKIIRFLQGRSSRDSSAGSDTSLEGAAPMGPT

For the molecule `CNCc1ccccc1`, the nuclear beta-catenin stimulation is -1.9% (inactive) in assay [1] (at 10 µM) and 0.6% in assay [1] (stimulation, at 2 µM). For the same molecule, the insulin secretion stimulation in assay [2] was -0.1% (inactive). Moreover, in assay [3], the viability decrease was -25.9% (inactive). Further, the tube area decrease in [4] is -5.5% (inactive). Besides, the GLP1 secretion stimulation in [5] is -3.4% (inactive). For the same molecule, the inhibition of viability in [6] was -14.3% (inactive). For the same molecule, the viability decrease (inhibition) in assay [7] was -24.6% (inactive); in assay [8], -15.4% (inactive). In addition, the red/green cell ratio (normalised) in [9] was 0.9 (inactive). Besides, the normalised cell number is 1.18 in [9] (setting [13]) and 1.06 in assay [9] (setting [14]).

For `CC(=O)NCc1c(I)c(NC(C)=O)c(I)c(C(=O)O)c1I`, the parasite load remaining in assay [10] was 120% (inactive) and 34.8% (inactive). The viability in assay [10] was 74.1% and 92.4%. The nuclear beta-catenin stimulation was -1.4% (inactive) in assay [1] (at 10 µM) and -1.3% in assay [1] (stimulation, at 2 µM). The insulin secretion stimulation in [2] is -0.4% (inactive). Further, the viability decrease in [3] was -16.4% (inactive). Further, the tube area decrease in [4] was -6.1% (inactive). The GLP1 secretion stimulation in [5] is 0% (inactive). Further, in assay [6], the inhibition of viability is -14.3% (inactive). In addition, the viability decrease (inhibition) in [7] was 27.5% (inactive); in [8], -14.8% (inactive). The red/green cell ratio (normalised) in [9] was 1.24 (inactive). The normalised cell number in assay [9] (setting [13]) was 1.02; in assay [9] (setting [14]), 1.27. Moreover, the figures for the fold change in [11] (setting [15]) and in assay [11] (setting [16]) were 0.851 (inactive) and 1.88, respectively. The cell count in [11] (setting [17]) is 10700; in assay [11] (setting [18]), 12600.

Regarding `O=C(Nc1ccc(C(=O)O)c(O)c1)c1ccccc1`, the parasite load remaining in assay [10] is 47.9% (inactive). Further, in assay [10], the viability was found to be 101%. The nuclear beta-catenin stimulation was 0.3% (inactive) in [1] (at 10 µM) and 0.4% in [1] (stimulation, at 2 µM). The insulin secretion stimulation in assay [2] is -1.2% (inactive). The viability decrease in assay [3] is 1.7% (inactive). Moreover, in assay [4], the tube area decrease is 7.2% (inactive). Also, the GLP1 secretion stimulation in assay [5] is -0.4% (inactive). For the same molecule, the inhibition of viability in [6] was -1.1% (inactive). Besides, the viability decrease (inhibition) in assay [7] was 74.5% (active); in assay [8] it was 0.8% (inactive). The red/green cell ratio (normalised) in [9] was 1.04 (inactive). For the same molecule, the normalised cell number was found to be 0.89 in assay [9] (setting [13]) and 0.92 in assay [9] (setting [14]). Moreover, the fold change is 0.856 (inactive) in [11] (setting [15]) and 5.2 in assay [11] (setting [16]). In addition, the results for the cell count in assay [11] (setting [17]) and in assay [11] (setting [18]) were 11700 and 13700, respectively. For the same molecule, the remaining NAD in assay [12] was 10 nM (inactive).

Take `O=C(CCCl)NCc1ccccc1`: the nuclear beta-catenin stimulation was 0.5% (inactive) in assay [1] (at 10 µM) and 8.3% in assay [1] (stimulation, at 2 µM). Also, the insulin secretion stimulation in assay [2] is 1.8% (inactive). In addition, the viability decrease in assay [3] was 0.2% (inactive). The tube area decrease in assay [4] was -9.5% (inactive). Also, in assay [5], the GLP1 secretion stimulation was -0.7% (inactive). The inhibition of viability in assay [6] is 5% (inactive). For the same molecule, the viability decrease (inhibition) is 0.6% (inactive) in [7] and 14.6% (inactive) in assay [8]. Moreover, the red/green cell ratio (normalised) in assay [9] is 0.95 (inactive). Further, the values for the normalised cell number in [9] (setting [13]) and in assay [9] (setting [14]) were 1.13 and 1.07, respectively. The remaining NAD in [12] is 10 nM (inactive).

Take `O=C(O)CN(CC(=O)O)Cc1cc2c(-c3ccccc3C(=O)O)c3cc(CN(CC(=O)O)CC(=O)O)c(=O)cc-3oc2cc1O`: in assay [10], the parasite load remaining was 107% (inactive). The viability in assay [10] came to 73.2%. The nuclear beta-catenin stimulation in [1] (at 10 µM) was -1.1% (inactive); in [1] (stimulation, at 2 µM), -0.6%. In assay [2], the insulin secretion stimulation was -0.4% (inactive). Further, the viability decrease in [3] is 38.8% (inactive). In assay [4], the tube area decrease was 19.9% (inactive). In addition, the GLP1 secretion stimulation in assay [5] is 0.8% (inactive). Moreover, the inhibition of viability in assay [6] was 22.3% (inactive). Further, the viability decrease (inhibition) in assay [7] was 25.8% (inactive); in assay [8], 14.8% (inactive). Moreover, the red/green cell ratio (normalised) in assay [9] was 0.97 (inactive). The results for the normalised cell number in assay [9] (setting [13]) and in assay [9] (setting [14]) were 1.53 and 1.49, respectively.
